7 molecules from PubChem BioAssay (Tox21) can be followed below.

Experiment [1] can be described thus: qHTS assay to identify small molecule antagonists of the estrogen related receptor (ERR) signaling pathway from Tox21 library - cell viability counter screen (AID 1224834). Further: nearly all actives have a fitted effect of over 30% in size. Further: potency means the concentration at half of the fitted maximal effect. The conditions noted are these: ERR reporter cells viability, CellTiter-Fluor, 17.5 h; series mostly up to 92.4 µM. Put shortly:
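CellTiter-Fluor fluorescence measured; ERR cells; 17.5 h compound incubation at 37 C; 30 min reagent step.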
A general note: Quantitative high-throughput screening tests each substance at several concentrations.

Experiment [2] addresses Luciferin 4-monooxygenase (Photinus pyralis) (UniProt P08659). The experiment can be described thus: qHTS assay to identify small molecule inhibitors of firefly luciferase (AID 1224835). Further: nearly all actives have a fitted effect of over 25% in size. Further: potency means the concentration at half of the fitted maximal effect. The conditions noted are these: purified P. pyralis luciferase, luminescence inhibition; series mostly up to 115 µM. Put shortly: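 Biochemical qHTS: compounds run as interplate titrations against purified firefly enzyme, with D-luciferin and ATP each at its KM concentration. Light output recorded by CCD imaging.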

Experiment [3] can be described thus: qHTS assay to identify small molecule antagonists of the constitutive androstane receptor (CAR) signaling pathway - cell viability counter screen (AID 1224837). Further: nearly all actives have a fitted effect of over 45% in size. Further: potency means the concentration at half of the fitted maximal effect. Conditions: HepG2-CYP2B6-hCAR viability, CellTiter-Fluor, 23 h, co-treated with 50 nM CITCO; series mostly up to 92.4 µM. The procedure, abridged: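 Using CellTiter-Fluor, viability is scored in HepG2 cells stably carrying hCAR and a 2.2kb CYP2B6 reporter after 23 hr compound exposure across 15 concentrations, with CITCO present at 50 nM.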

Experiment [4] can be described thus: qHTS assay to identify small molecule antagonists of the estrogen related receptor signaling pathway with the pleiotropic PPARgamma coactivator (PGC) from Tox21 10K library - cell viability counter screen (AID 1224840; active means well fitted cell-killing curve with a large enough effect in the repeat runs, not every such curve was filed as active; further: nearly all actives have a fitted effect of over 40% in size; further: potency means the concentration at half of the fitted maximal effect). Conditions: PGC/ERR reporter cells viability, CellTiter-Fluor, 17.5 h; series mostly up to 92.4 µM. The procedure, abridged:
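Here the PGC/ERR cells serve as a cytotoxicity control: they are exposed to compounds for 17.5 hours at 37 C, and live-cell signal is quantified using CellTiter-Fluor fluorescence.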

For experiment [5], the target named is Thyrotropin receptor (Homo sapiens) (UniProt P16473). The experiment can be described thus: qHTS assay to identify small molecule agonists of the thyroid stimulating hormone receptor (TSHR) signaling pathway (AID 1224843; calls by dose curve; further: nearly all actives have a fitted effect of over 45% in size). The conditions noted are these: TSHR-HEK293 cells, cAMP HTRF, agonist mode, 30 min; series mostly up to 92.4 µM. The procedure, abridged: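 Steps: seed 800 TSHR-HEK293 cells per well; add test compound and hold 30 min at ambient temperature; dispense cAMP-d2 then anti-cAMP cryptate; incubate 1 h at ambient; measure fluorescence intensity.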

Experiment [6] has as its target Nuclear receptor subfamily 1 group I member 3 (Homo sapiens) (UniProt Q14994). The experiment can be described thus: qHTS assay to identify small molecule antagonists of the constitutive androstane receptor (CAR) signaling pathway (AID 1224838).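 Further: HepG2 cells stably expressing hCAR with CYP2B6 luciferase reporter stimulated by CITCO; nearly all actives have a fitted effect of over 40% in size.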 The conditions noted are these: HepG2-CYP2B6-hCAR luciferase, CITCO-stimulated, 24 h; series mostly up to 92.4 µM. The procedure, abridged:
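Reporter luminescence was quantified after 24 h exposure of hCAR/CYP2B6-2.2kb double-stable HepG2 cells to compounds at 15 concentrations in the presence of 50 nM CITCO final.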

A short description of experiment [7]: qHTS assay to identify small molecule agonists of the constitutive androstane receptor (CAR) signaling pathway - cell viability counter screen (AID 1224836). Further: nearly all actives have a fitted effect of over 45% in size. The conditions noted are these: HepG2-CYP2B6-hCAR viability, CellTiter-Fluor, 23 h, PK11195 added to every well; series mostly up to 92.4 µM. Put shortly:
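Double-stable HepG2 hepatoma cells (hCAR plus CYP2B6-2.2kb) are treated for 23 h at 37 C with test compounds in 15-point concentration series. PK11195 at 0.75 uM final is co-added. Cell viability is quantified by CellTiter-Fluor.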

Experiment [8] deals with Nuclear receptor subfamily 1 group I member 3 (Homo sapiens) (UniProt Q14994). The experiment can be described thus: qHTS assay to identify small molecule agonists of the constitutive androstane receptor (CAR) signaling pathway (AID 1224839). Further: nearly all actives have a fitted effect of over 15% in size. Further: potency means the concentration at half of the fitted maximal effect. Conditions: HepG2 hCAR CYP2B6-luciferase, agonist mode, 24 h; series mostly up to 92.4 µM. Put shortly: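 Readout: firefly luciferase luminescence via ONE-Glo. System: HepG2 double-stable for hCAR and CYP2B6-2.2kb. Conditions: 15-point compound titration, PK11195 at 0.75 uM final, 24 h incubation.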

Experiment [9] can be described thus: qHTS assay to identify small molecule antagonists of the estrogen related receptor signaling pathway with the pleiotropic PPARgamma coactivator (PGC) from Tox21 10K library (AID 1224841; call rule not given here; further: actives are mostly falling curves and most rising ones were filed inactive; nearly all actives have a fitted effect of over 50% in size; further: potency means the concentration at half of the fitted maximal effect). Conditions: PGC/ERR reporter cell line, ONE-Glo luciferase, 18 h; series mostly up to 92.4 µM. Put shortly: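 Each well held 2,000 PGC/ERR cells, pre-incubated six hours (37 C, 5% CO2). Test substances in DMSO were added by pin tool and left for 18 h at 37 C before luciferase detection by One-Glo.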

Experiment [10] can be described thus: qHTS assay to identify small molecule agonists of the estrogen related receptor signaling pathway with the pleiotropic PPARgamma coactivator (PGC) from Tox21 10K library (AID 1224842). Further: nearly all actives have a fitted effect of over 15% in size. Conditions: PGC/ERR reporter cell line, luciferase ONE-Glo, 18 h; series mostly up to 92.4 µM. The procedure, abridged: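 PGC/ERR reporter cell line, 2,000 cells per well, incubated 6 h at 37 C before 23 nL compound in DMSO was added. After 18 h at 37 C, One-Glo luminescence read following 30 min at room temperature.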

Several values for one entry are separate records, joined by “and”; a condition that tells them apart may be missing. Equal values may be shown once. Results filed as inconclusive are left out. Where a structure was tested more than once in an assay, its records may differ in their call. Activity calls are given as the source filed them. Unless noted, the call rests on the fitted dose curve; in most records, active means well fitted curve in the direction sought with a large enough effect in the repeat runs; inconclusive means weak or mixed curves; inactive means no such curve, though single readings can be large; an effect the other way counts as inactive or inconclusive.

Thyrotropin receptor (Homo sapiens), sequence (P16473 whole entry, looked up): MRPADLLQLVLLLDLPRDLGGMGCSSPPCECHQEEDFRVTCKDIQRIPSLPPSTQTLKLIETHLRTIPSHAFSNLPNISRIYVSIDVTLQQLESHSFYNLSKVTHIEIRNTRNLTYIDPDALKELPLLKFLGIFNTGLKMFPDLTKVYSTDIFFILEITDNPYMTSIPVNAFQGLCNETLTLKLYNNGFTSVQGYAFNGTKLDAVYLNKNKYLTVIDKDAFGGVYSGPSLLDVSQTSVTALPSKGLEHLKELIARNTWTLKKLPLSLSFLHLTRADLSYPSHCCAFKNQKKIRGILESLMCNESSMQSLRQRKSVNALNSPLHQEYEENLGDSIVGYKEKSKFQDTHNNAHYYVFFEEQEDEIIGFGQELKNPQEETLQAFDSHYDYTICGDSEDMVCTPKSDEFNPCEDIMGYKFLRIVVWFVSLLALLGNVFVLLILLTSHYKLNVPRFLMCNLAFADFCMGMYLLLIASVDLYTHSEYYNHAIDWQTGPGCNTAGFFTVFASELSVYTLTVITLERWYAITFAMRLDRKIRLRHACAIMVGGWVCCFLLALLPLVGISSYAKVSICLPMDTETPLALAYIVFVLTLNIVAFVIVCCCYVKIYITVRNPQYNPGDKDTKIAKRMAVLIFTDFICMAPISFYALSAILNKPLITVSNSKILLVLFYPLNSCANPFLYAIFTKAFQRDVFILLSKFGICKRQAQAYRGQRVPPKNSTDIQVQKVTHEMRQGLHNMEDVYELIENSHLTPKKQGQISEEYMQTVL
Nuclear receptor subfamily 1 group I member 3 (Homo sapiens), sequence (Q14994 whole entry, looked up): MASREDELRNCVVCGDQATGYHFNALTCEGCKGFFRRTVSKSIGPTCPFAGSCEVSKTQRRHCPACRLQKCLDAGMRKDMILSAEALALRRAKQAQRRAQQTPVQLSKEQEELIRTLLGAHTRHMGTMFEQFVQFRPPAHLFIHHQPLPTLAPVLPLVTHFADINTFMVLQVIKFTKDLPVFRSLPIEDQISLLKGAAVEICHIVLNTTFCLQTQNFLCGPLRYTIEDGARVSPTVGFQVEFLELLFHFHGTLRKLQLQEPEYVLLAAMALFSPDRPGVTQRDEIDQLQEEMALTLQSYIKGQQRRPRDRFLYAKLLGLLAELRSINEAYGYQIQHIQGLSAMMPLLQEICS
Luciferin 4-monooxygenase (Photinus pyralis), sequence (P08659 whole entry, looked up): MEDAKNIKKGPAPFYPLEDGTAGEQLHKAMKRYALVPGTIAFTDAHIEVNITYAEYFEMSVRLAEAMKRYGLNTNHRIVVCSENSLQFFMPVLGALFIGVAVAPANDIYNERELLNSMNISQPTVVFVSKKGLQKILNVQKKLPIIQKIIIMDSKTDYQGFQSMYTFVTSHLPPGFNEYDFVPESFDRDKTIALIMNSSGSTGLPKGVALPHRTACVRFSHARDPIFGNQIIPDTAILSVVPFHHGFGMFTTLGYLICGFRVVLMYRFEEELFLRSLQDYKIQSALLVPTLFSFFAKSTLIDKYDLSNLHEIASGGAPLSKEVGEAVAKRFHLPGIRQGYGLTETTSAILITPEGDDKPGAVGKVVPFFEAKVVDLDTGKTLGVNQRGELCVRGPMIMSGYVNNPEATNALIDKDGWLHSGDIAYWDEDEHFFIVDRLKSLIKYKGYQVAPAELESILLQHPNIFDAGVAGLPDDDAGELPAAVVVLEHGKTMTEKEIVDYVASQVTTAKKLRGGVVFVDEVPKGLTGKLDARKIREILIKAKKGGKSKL

Take `O=NN1CCOCC1`: the Potency result in experiment [1], in experiment [2], in [3], in experiment [4] and in [5] was “inactive” throughout.

For `COC(=O)Nc1nc2ccccc2[nH]1`, the Potency entry in [1], in [2], in experiment [3], in [6], in experiment [4] and in experiment [5] was “inactive” in each case.

Take `c1ccc2c(c1)Nc1ccccc1S2`: the Potency result in experiment [7], in [3], in [6], in experiment [9] and in experiment [10] was “inactive” each time. Besides, the Potency in experiment [8] is 30.6 µM (active).

Take `CCOP(=O)(O)OCC` (tested in a mixture with another compound): the Potency entry in experiment [1] was “inactive and 54 µM (active)”; in [4], “inactive and 60.6 µM (active)”. For the same molecule, the Potency result in experiment [2] was “inactive”.

`N#Cc1nn(-c2c(Cl)cc(C(F)(F)F)cc2Cl)c(N)c1S(=O)C(F)(F)F` (stereo not drawn): the Potency in [1] was 27.5 µM (active) and 29.8 µM (active); in [9], 7.74 µM (active) and 21.1 µM (active). In addition, the Potency entry in [2], in experiment [3], in [6], in experiment [8], in [10] and in experiment [5] was “inactive” throughout.

Regarding `O=S(=O)(O)C(F)(F)C(F)(F)C(F)(F)C(F)(F)C(F)(F)C(F)(F)C(F)(F)C(F)(F)F`, the Potency result in experiment [1], in experiment [3], in experiment [4], in experiment [10] and in experiment [5] was “inactive” throughout. Further, the Potency is 75.8 µM (active) and 71 µM (active) in [2]; “inactive and 5.45 µM (active)” in experiment [9].

`O=[N+]([O-])c1ccc(Nc2ccccc2)cc1`: the Potency in experiment [1] is 27.5 µM (active) and 30.6 µM (active); in experiment [3] it was 30.9 µM (active). In addition, the Potency result in [2], in experiment [6], in [8], in experiment [9], in [10] and in [5] was “inactive” throughout.
